Each structure is given as a SMILES string. Records with an inconclusive call do not appear. Active and inactive are the calls of the source.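 The calls were made as follows, unless noted: active = inhibition above 54%, about 3 SD of non-fluorescent compounds; inactive = the rest.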

Assay [1] is described as follows: rapamycin-like changes in RPL19A-GFP expression – cell-based, S. cerevisiae, multiplex flow cytometry, primary screen (AID 1862; in the data active = percent of DMSO control GFP below about 86%;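 also: lower values mimic rapamycin by blocking the RPL19A rise seen in DMSO cells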). The note with it: S. cerevisiae RPL19A-GFP strain, flow cytometry fluorescence, 3 h; at 10 µM; stronger effect = lower value.
Assay [2] is described as follows: TOR pathway GLN3 branch reporter MEP2-GFP changes – S. cerevisiae, multiplex flow cytometry, primary screen (AID 1867;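 active = GFP response, as percent of the DMSO control, above the screen-wide mean plus 3 SD, about 139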;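 also: median GFP channel fluorescence of barcode-gated MEP2-GFP cells measured by flow cytometry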). The settings on record: S. cerevisiae MEP2-GFP strain, 3 h, at 10 µM, stronger effect = higher value, 100% means same as DMSO wells.
The nature of assay [3]: TOR pathway RTG branch CIT2 reporter changes – S. cerevisiae, GFP fusion, multiplex flow cytometry, primary screen (AID 1870;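 active = percent response above a set limit, the screen-wide mean plus 3 SD, cut at about 130% in these data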;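 also: barcoded CIT2-GFP strain pooled with four other GFP strains with rapamycin as positive control; median GFP fluorescence per well over plate mean of DMSO wells so 100% = DMSO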). The note with it: S. cerevisiae CIT2-GFP expression, 3 h, at 10 µM, stronger effect = higher value.
The nature of assay [4]: TOR pathway LAP4-GFP level changes – S. cerevisiae, multiplex flow cytometry, primary screen (AID 1873;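 active = GFP signal, as percent of the solvent control, above the screen mean plus 3 SD, about 149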). The note with it: S. cerevisiae LAP4-GFP expression, 3 h, at 10 µM, stronger effect = higher value. On the technique in general: In flow cytometry, cells or beads pass a laser one at a time.
The nature of assay [5]: yeast AGP1-GFP level changes, GLN3 branch – cell-based, multiplex flow cytometry, S. cerevisiae, primary screen (AID 1887;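 active = GFP signal above the screen-wide mean plus 3 SD, that is over about 124.5% of the solvent control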;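 also: AGP1-GFP fusion strain of S. cerevisiae within a five-strain barcoded multiplex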). The note with it: 3 h, at 10 µM, stronger effect = higher value.
Assay [6] can be described thus: reduced mouse 2C T cell binding to pMHC/ICAM-1 vesicles – MLPCN validation set, flow cytometry, LFA-1/ICAM-1 modulator project, pilot screen (AID 2523;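 active = response below a set limit, under 55% cells CD8-positive and vesicle-bound, and CD8 cells' 90th-percentile brightness under 279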;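 as to vesicle binding response: mean PE anti-B7-1 fluorescence of CD8+ cells relative to row control; 100% = QL9-loaded vesicles with DMSO vehicle in the same plate row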). The settings on record: 2C mouse CD8+ T cells, at 7 µM, stronger effect = lower value; double positive events: measured here: CD8+/vesicle+ event percentage.
Assay [7] deals with Integrin beta-1 (Homo sapiens) + Integrin alpha-4 (Homo sapiens) (UniProt P13612+P05556). Nature of the assay: alpha4beta1 integrin LIBS antibody binding reduction – U937 cells, HUTS-21 mAb, flow cytometry, validation set, VLA-4 allosteric modulator project, pilot screen (AID 2674;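 active = inhibition above 50%, about 3 SD of the validation set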;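 also: antibody binding induced by the VLA-4 ligand LDV present at three times its Kd; 0% = LDV ligand with antibody and no compound and 100% = antibody without LDV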). The settings on record: HUTS-21 LIBS mAb binding, at 6.7 µM, stronger effect = higher value, binding induced by LDV ligand.
Integrin beta-1 (Homo sapiens) + Integrin alpha-4 (Homo sapiens), sequence (P05556 whole entry, looked up): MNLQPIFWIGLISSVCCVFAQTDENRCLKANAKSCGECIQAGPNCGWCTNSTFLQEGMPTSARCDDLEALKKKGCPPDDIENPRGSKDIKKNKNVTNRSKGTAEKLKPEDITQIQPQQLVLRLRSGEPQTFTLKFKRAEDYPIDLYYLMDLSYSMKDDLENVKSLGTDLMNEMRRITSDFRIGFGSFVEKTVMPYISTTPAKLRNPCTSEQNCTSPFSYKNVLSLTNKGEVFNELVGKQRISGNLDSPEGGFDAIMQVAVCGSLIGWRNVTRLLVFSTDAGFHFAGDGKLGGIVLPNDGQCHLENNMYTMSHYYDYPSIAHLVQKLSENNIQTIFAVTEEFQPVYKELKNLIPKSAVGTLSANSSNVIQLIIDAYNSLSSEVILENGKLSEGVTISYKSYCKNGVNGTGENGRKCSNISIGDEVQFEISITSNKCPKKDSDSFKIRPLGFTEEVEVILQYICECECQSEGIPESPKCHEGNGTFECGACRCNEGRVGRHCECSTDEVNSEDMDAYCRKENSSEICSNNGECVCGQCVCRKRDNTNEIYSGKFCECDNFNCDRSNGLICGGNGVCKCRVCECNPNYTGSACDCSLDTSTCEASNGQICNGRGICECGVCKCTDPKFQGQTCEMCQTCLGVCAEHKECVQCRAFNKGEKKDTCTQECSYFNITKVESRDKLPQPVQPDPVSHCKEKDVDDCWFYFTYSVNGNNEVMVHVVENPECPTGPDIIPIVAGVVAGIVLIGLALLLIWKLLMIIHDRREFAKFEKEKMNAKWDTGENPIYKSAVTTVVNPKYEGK
Integrin beta-1 (Homo sapiens) + Integrin alpha-4 (Homo sapiens), sequence (P13612 whole entry, looked up): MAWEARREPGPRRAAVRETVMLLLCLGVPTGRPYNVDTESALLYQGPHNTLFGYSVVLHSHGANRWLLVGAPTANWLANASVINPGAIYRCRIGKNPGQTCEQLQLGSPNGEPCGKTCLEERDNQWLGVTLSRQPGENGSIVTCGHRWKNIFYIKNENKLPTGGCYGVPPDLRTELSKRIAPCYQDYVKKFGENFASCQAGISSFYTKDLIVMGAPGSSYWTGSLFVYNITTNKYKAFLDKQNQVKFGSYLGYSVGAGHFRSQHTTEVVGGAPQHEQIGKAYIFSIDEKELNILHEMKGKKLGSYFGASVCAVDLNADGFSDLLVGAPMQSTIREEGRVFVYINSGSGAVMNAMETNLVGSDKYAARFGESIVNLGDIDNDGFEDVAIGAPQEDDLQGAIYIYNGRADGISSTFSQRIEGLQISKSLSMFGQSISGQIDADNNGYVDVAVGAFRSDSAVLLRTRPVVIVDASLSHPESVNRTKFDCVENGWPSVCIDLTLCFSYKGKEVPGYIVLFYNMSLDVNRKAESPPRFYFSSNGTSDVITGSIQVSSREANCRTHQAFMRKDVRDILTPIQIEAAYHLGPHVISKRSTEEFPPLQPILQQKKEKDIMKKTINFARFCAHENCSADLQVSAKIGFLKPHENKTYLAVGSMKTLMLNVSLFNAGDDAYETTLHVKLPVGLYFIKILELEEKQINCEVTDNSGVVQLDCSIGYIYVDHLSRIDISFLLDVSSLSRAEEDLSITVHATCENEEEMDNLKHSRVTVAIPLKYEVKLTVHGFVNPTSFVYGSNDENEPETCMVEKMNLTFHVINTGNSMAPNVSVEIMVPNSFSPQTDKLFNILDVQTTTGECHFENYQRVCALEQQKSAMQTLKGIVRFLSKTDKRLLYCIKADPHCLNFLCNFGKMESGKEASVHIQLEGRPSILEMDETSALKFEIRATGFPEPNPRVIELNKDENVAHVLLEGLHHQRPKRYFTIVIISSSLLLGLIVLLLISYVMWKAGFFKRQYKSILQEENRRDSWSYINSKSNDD

The nature of assay [8]: calorie-restriction mimetic ROS inhibitors, yeast – validation compound set, pilot screen (AID 2706;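 active = superoxide response below 65% of plate, a cut near 3 SD across the whole screen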;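 also: yeast exposed to compound for one week at 30 degrees C before staining; 100% = mean of all compound wells on the same plate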). The settings on record: S. cerevisiae aging, superoxide DHE fluorescence; at 10 µM; stronger effect = lower value.
Assay [9] concerns the target Beta-adrenergic receptor kinase 1 (Homo sapiens) (UniProt P25098). As to the kind of experiment: GRK2 binders displacing RNA aptamer, biochemical, validation, human GRK2, bead flow cytometry (AID 488806;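 active = aptamer binding inhibition above 30%, about 3 SD of noise from non-fluorescent compounds; inactive = inhibition at or below 30%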). The settings on record: bead-bound GRK2, FAM-aptamer displacement, at 10 µM, stronger effect = higher value.
In assay [10] the target is Beta-2 adrenergic receptor (Homo sapiens) (UniProt P07550). As to the kind of experiment: agonist-induced loss of surface beta2AR – cell-based, FAP fluorogen, flow cytometry, validation set, pilot screen (AID 504459;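 active = percent response above 42, roughly 3 SD of non-fluorescent test compounds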;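 also: agonist-driven loss of surface beta2AR via internalization measured by FAP dye flow cytometry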). The settings on record: Am2.2-beta2AR cells, at 10 µM, stronger effect = higher value.
Beta-2 adrenergic receptor (Homo sapiens), sequence (P07550 whole entry, looked up): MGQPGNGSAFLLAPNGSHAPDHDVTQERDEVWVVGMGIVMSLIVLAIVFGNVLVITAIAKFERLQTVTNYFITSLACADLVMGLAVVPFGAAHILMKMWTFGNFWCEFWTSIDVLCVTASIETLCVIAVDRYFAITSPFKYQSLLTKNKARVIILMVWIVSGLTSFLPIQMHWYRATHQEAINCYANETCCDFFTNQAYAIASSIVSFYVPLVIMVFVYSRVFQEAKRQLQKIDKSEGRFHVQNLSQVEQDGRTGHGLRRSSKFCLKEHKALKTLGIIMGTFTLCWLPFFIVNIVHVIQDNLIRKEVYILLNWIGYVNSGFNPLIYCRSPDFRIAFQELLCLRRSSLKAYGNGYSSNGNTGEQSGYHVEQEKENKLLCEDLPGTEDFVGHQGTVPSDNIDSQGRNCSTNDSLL
The target of assay [11] is AP-2 complex subunit beta (Homo sapiens) (UniProt P63010). As to the kind of experiment: beta-arrestin/AP2 interaction blockers – biochemical, validation set, GST-AP2 beads, flow cytometry, pilot screen (AID 504541).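 Also: AP2 carries R879A mutation and is captured from E. coli lysate; bead-bound FITC arrestin peptide fluorescence measuring arrestin peptide binding to AP2; 0% = DMSO wells and 100% = excess unlabeled arrestin peptide control.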 The note with it: FITC arrestin peptide, at 10 µM, stronger effect = higher value, AP2 beta2 appendage fragment, R879A mutant.
AP-2 complex subunit beta (Homo sapiens), sequence (P63010 whole entry, looked up, the tested form may be a part, one chain of several): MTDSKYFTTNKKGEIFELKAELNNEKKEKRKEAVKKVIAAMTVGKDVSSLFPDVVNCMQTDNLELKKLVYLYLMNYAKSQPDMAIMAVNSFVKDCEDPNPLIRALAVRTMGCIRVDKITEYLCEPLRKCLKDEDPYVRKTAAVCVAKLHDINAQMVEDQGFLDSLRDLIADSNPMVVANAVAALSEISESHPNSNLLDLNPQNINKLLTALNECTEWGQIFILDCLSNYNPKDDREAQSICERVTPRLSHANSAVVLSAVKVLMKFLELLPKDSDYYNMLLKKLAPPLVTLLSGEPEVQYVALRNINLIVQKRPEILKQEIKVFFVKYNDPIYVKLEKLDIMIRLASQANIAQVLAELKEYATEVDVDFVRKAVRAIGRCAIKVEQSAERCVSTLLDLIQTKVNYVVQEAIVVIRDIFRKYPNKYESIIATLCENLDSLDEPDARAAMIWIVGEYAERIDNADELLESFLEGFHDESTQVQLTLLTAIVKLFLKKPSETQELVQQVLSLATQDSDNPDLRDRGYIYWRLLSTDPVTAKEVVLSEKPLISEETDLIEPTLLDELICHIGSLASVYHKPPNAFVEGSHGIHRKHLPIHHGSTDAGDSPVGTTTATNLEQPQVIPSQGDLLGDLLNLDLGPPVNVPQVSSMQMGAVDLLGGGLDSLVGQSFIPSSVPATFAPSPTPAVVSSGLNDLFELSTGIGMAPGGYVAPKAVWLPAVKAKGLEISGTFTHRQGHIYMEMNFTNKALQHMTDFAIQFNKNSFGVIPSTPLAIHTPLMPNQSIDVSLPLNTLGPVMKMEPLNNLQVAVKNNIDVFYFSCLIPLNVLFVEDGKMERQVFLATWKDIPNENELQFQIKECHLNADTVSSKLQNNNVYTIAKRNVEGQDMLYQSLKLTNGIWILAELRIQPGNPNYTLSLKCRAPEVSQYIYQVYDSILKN
Assay [12] is described as follows: cytosolic pH regulators acting via V-ATPase – S. cerevisiae, pHLuorin, HTS validation (AID 504600; in the data active = response above about 15%;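 also: plate controls were DMSO for no effect and reference compound for full effect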). The note with it: V-ATPase proton transport, at 10 µM, stronger effect = higher value.
The subject of assay [13] is anti-desmoglein-3 scFv antibody binding to human DSG3. Nature of the assay: blockers of pathogenic pemphigus antibody–desmoglein-3 binding – biochemical, validation compound set, bead-based, flow cytometry, pilot screen (AID 588368;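 active = binding below the plate cutoff, the plate median minus 3 SD, with a reading above zero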;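 also: signal is the median channel fluorescence of bead-bound GFP antibody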). The settings on record: Protein G beads, DSG3-Fc, scFv-GFP binding, at 10 µM, stronger effect = lower value.
A short description of assay [14]: Nile Red efflux blockade in pump-expressing yeast – validation compound set, multiplex, phenotypic, pilot screen (AID 588506;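 active = efflux inhibition above 0.42, the validation set average plus 4 SD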;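 also: Nile Red retained in cells so higher fluorescence means more efflux inhibition; 0 = negative control wells and 1 = enniatin B 25 µM full block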). The note with it: S. cerevisiae pump-expressing triplex, Nile Red efflux flow cytometry; at 10 µM; stronger effect = higher value; the pumps come from Candida albicans.
For assay [15], the target named is ATP-binding cassette sub-family B member 6 (Homo sapiens) (UniProt Q9NP58). Nature of the assay: blockers of ABCB6-driven porphyrin uptake – K562-ABCB6 cells, flow cytometry, validation set, pilot screen (AID 588550;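 active = inhibition above the screen-wide mean plus 3 SD, about 51%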;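 also: 0% = DMSO wells and 100% = benzethonium chloride 70 µM positive control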). The note with it: K562-ABCB6 porphyrin accumulation, 1 h, at 10 µM, stronger effect = higher value.
ATP-binding cassette sub-family B member 6 (Homo sapiens), sequence (Q9NP58 whole entry, looked up): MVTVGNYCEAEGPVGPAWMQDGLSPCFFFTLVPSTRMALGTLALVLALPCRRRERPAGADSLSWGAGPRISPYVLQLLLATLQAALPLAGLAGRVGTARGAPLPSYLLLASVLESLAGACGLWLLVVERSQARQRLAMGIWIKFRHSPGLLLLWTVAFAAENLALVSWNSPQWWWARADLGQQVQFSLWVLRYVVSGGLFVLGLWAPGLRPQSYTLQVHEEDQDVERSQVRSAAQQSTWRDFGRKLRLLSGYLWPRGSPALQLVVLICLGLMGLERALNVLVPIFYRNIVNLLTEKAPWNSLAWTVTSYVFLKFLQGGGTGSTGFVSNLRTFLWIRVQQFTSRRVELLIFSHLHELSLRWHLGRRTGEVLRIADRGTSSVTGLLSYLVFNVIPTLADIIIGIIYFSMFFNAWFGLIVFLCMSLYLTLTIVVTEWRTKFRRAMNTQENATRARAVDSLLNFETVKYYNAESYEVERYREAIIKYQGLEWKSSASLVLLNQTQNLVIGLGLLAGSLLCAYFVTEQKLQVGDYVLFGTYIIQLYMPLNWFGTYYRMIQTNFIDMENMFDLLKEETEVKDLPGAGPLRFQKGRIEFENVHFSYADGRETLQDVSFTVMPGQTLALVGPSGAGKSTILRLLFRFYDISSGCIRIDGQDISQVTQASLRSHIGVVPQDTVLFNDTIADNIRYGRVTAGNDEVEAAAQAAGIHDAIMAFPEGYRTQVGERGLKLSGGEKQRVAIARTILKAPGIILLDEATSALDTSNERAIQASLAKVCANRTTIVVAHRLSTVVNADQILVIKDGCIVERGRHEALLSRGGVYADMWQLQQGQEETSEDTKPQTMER
The nature of assay [16]: AML differentiation inducers, ER-HoxA9 marrow cells – cell-based, GFP/MAC1 double positive, flow cytometry, validation set, primary screen (AID 588685;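 active = differentiation response of at least 50%, scaled between solvent and reference control, from cells with both markers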;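 also: compound exposure lasts four days before antibody staining and flow analysis; 0% = DMSO wells and 100% = 5 µM fulvestrant positive control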). The note with it: stronger effect = higher value, normalized: vehicle 0, fulvestrant 100.

Beta-adrenergic receptor kinase 1 (Homo sapiens), sequence (P25098 whole entry, looked up): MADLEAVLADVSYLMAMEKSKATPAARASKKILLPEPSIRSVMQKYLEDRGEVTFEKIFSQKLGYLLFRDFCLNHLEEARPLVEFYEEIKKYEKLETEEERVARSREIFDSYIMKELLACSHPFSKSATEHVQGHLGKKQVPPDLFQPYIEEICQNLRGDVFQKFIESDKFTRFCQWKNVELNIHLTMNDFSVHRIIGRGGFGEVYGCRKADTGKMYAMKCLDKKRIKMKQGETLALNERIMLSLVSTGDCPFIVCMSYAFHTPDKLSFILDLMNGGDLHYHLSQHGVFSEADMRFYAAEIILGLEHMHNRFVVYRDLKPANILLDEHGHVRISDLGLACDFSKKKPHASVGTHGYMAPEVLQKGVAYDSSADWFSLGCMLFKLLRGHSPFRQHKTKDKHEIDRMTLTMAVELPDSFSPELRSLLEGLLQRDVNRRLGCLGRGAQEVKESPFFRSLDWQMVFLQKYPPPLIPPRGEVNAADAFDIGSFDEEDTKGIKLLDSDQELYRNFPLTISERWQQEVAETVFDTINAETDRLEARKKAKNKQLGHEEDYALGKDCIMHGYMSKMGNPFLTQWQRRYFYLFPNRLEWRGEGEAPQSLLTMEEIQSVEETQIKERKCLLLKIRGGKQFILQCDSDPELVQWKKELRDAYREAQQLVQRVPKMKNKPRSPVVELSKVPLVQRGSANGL

Broadly, the inhibition is the relative decrease from the control value, in per cent. `CC(C)Oc1ccc2c(=O)c(-c3ccccc3)coc2c1`: the percent of DMSO control GFP in assay [1] was 86.5% (inactive). The GFP response vs DMSO in assay [2] was 101% (inactive); in [4] it was 83.1% (inactive). In addition, the percent response of DMSO control in [3] is 106% (inactive). For the same compound, the GFP response, % of DMSO in assay [5] was 94% (inactive). The compound also registered a double positive events in assay [6] of 66.7%. In addition, the vesicle binding response in [6] was 209% (inactive). The figures for the inhibition in assay [7], in [11] and in [15] were -7.12% (inactive), 2.38% (inactive) and 13% (inactive), respectively. In [8], the superoxide response (% of plate) was 94.6% (inactive). Moreover, the aptamer binding inhibition in assay [9] was 0% (inactive). Besides, the response is 1.13% (inactive) in [10] and 1.01% (inactive) in [12]. Moreover, the binding (% of control) in [13] was 101% (inactive). In addition, the efflux inhibition (fraction of control) in assay [14] was -0.53 (inactive). Besides, in assay [16], the differentiation response is -5.73% (inactive).
Consider `CCCCOn1c(C)c(C(C)=O)c2c3no[n+]([O-])c3ccc21`, for which the percent of DMSO control GFP in assay [1] is 101% (inactive). Further, the GFP response vs DMSO was 105% (inactive) in assay [2] and 120% (inactive) in assay [4]. For the same compound, in assay [3], the percent response of DMSO control is 97.7% (inactive). For the same compound, in [5], the GFP response, % of DMSO is 99.4% (inactive). In assay [6], this compound displayed a double positive events of 59.8%. Moreover, the vesicle binding response in [6] was 246% (inactive). Also, the inhibition was -12.7% (inactive) in [7], -10.5% (inactive) in assay [11] and 7% (inactive) in [15]. Moreover, the superoxide response (% of plate) in assay [8] was 106% (inactive). Also, the aptamer binding inhibition in [9] was 0% (inactive). Further, the response was 25.4% (inactive) in assay [10] and 5.1% (inactive) in assay [12]. Further, the binding (% of control) in assay [13] is 94.3% (inactive). The efflux inhibition (fraction of control) in assay [14] was -0.1 (inactive). For the same compound, the differentiation response in assay [16] is 74.4% (active).
With `O=C1CC(c2ccc(O)cc2)Oc2cc(O)cc(O)c21` (stereo not given), the percent of DMSO control GFP in assay [1] is 107% (inactive). The GFP response vs DMSO was 99.3% (inactive) in assay [2] and 104% (inactive) in [4]. The percent response of DMSO control in assay [3] is 107% (inactive). Besides, in assay [5], the GFP response, % of DMSO was 110% (inactive). The double positive events in assay [6] was found to be 61.7%. Moreover, the vesicle binding response in assay [6] is 238% (inactive). Moreover, the values for the inhibition in assay [7], in assay [11] and in [15] were -31.6% (inactive), -6.71% (inactive) and 9% (inactive), respectively. Further, the superoxide response (% of plate) in assay [8] was 91.7% (inactive). Further, the aptamer binding inhibition in assay [9] is 1% (inactive). Further, the response in [10] was -11.3% (inactive); in assay [12], 4.67% (inactive). In [13], the binding (% of control) is 94.3% (inactive). The efflux inhibition (fraction of control) in assay [14] is -0.26 (inactive). Further, in [16], the differentiation response is 1.22% (inactive).
Take `CC(=O)c1cccc(NC(=O)N[C@@H](CC(C)C)C(=O)O)c1`: the percent of DMSO control GFP in assay [1] is 104% (inactive). The GFP response vs DMSO in assay [2] was 101% (inactive); in [4], 96.6% (inactive). In addition, the percent response of DMSO control in assay [3] is 104% (inactive). In addition, the GFP response, % of DMSO in assay [5] was 104% (inactive). For the same compound, in [6], the double positive events turned out to be 57.9%. Besides, in assay [6], the vesicle binding response was 230% (inactive). Besides, the inhibition in assay [7] is -9.79% (inactive); in assay [11] it was 17.6% (inactive); in assay [15], 6% (inactive). For the same compound, the superoxide response (% of plate) in assay [8] was 109% (inactive). Besides, in assay [9], the aptamer binding inhibition is -2% (inactive). The response in [10] was -0.44% (inactive); in [12], -2.05% (inactive). Further, the binding (% of control) in assay [13] was 99.2% (inactive). Also, the efflux inhibition (fraction of control) in assay [14] is 0.18 (inactive). In addition, the differentiation response in assay [16] was 9.04% (inactive).
`C#CCOc1ccc2c(C)cc(=O)oc2c1`: the percent of DMSO control GFP in assay [1] is 105% (inactive). For the same compound, the GFP response vs DMSO was 93% (inactive) in assay [2] and 77.6% (inactive) in [4]. Moreover, in [3], the percent response of DMSO control was 107% (inactive). Also, the GFP response, % of DMSO in [5] was 98.9% (inactive). The double positive events in [6] turned out to be 60.4%. Moreover, the vesicle binding response in assay [6] was 603% (inactive). Further, the inhibition was 3.7% (inactive) in assay [7], -7.76% (inactive) in assay [11] and 0% (inactive) in assay [15]. Moreover, the superoxide response (% of plate) in assay [8] was 98% (inactive). In [9], the aptamer binding inhibition is 4% (inactive). Further, the response in [10] was -1.57% (inactive); in assay [12], -0.49% (inactive). Also, the binding (% of control) in assay [13] is 99.7% (inactive). For the same compound, the efflux inhibition (fraction of control) in assay [14] was 0.36 (inactive). For the same compound, in [16], the differentiation response is 16.9% (inactive).

Source of the values: PubChem BioAssay.
